This is a sample that favours compounds with a hit; in the whole collection about 6.8% have one here.
Spn PMK inh: S. pneumoniae PMK inhibitors, primary screen, biochemical, mevalonate pathway, pilot trial included; phosphomevalonate kinase (Streptococcus pneumoniae D39); purified PMK, PK/LDH-coupled NADH absorbance 340 nm; inhibition, % at 10 µM; actives 0.49% (n = 65,000);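 active = top-ranked compounds by inhibition in the single 10 µM screen, taking a fixed number of the strongest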
NADH coupling: inhibitors of PK/LDH coupling enzymes, profiling panel, artefact control, biochemical, MLSMR library; coupled PK/LDH NADH assays, four targets; IC50, µM (titrated, usually from 10 µM); actives 0.02% (n = 65,000); AID 774, 2007;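 active = single-dose screening hits from any of four coupled enzyme assays that gave an IC50 when retested across doses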;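 also: the DPM-DC format reads NADH fluorescence rather than 340 nm absorbance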
Abs 340nm: compound light absorbance at 340 nm, profiling panel, artefact control, biochemical, MLSMR library, data from PS, PMK, MK assays. fold change at 10 µM. 65,000 tested, under 10 active. AID 708, 2007. compound absorbance at 340 nm, fold over control;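 active = at 10 µM dose, initial 340 nm absorbance at least 2 fold that of control wells; inactive = change under 2 fold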;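 also: initial absorbance extrapolated from kinetic A340 decline of NADH oxidation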
Fluor 339 460: intrinsic fluorescence of library compounds, ex339/em460 – biochemical, MLSMR library, data from DPM-DC assay, artefact control, profiling panel. compound autofluorescence, ex339/em460 nm, NADH buffer; hits give high values; 1 = no-compound wells, NADH background. fluorescence fold increase at 10 µM. actives 5.5% (n = 65,000). AID 709, 2007;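 active = at 10 µM, mean starting fluorescence two-fold or more over control wells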;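 also: signal is the first read of a kinetic run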
MK inhibit: S. pneumoniae MK inhibitors, primary screen, biochemical, PK/LDH-coupled NADH absorbance; mevalonate kinase [Streptococcus pneumoniae D39]; purified MK, PK/LDH-coupled NADH absorbance 340 nm; inhibition, % at 10 µM; actives 0.48% (n = 65,000); AID 555, 2006;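 active = ranked among the strongest by inhibition in the single 10 µM screen, a fixed top-ranked set picked for dose follow-up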
DPM-DC inhibit: S. pneumoniae DPM-DC inhibitors, primary screen, biochemical, PK/LDH-coupled NADH fluorescence | calls only at 10 µM | actives 0.49% (n = 65,000) | purified DPM-DC | diphosphomevalonate decarboxylase (Streptococcus pneumoniae D39);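 active = the 320 compounds with the highest percent inhibition in the single-dose primary screen, excluding strongly autofluorescent ones, cut at about 32% in these data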;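 also: kinetic rate of NADH fluorescence loss reporting ADP formed by the decarboxylase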
Each line names hits and unclear results; the compound was inactive in the other large screens; [ ] = remark or other dose.

COc1nc(-c2ccccc2)ccc1-c1noc(COc2ccccc2)n1	Fluor 339 460 2.1 (not shown: DPM-DC inhibit)
CC(=O)C(Sc1nc(-c2ccc(F)cc2)nc2c1c(=O)n(C)c(=O)n2C)C(C)=O	none
O=C(NCCc1ccc(Cl)cc1)C1CCN(S(=O)(=O)N2CCC3(CC2)OCCO3)CC1	none
Cc1cccc(-n2c(=O)[nH]c3c(C(N)=O)nc(C(C)C)nc32)c1	Fluor 339 460 4.95 (not shown: DPM-DC inhibit)
Cc1ccc(C2C3CN(C(C)C)CC=C3C(C#N)=C(N)C2(C#N)C#N)cc1 (configuration not stated)	Fluor 339 460 2.3, DPM-DC inhibit active[fluoresces]
CN1CCN(c2ccc(Cl)cc2NS(=O)(=O)c2ccccc2Cl)CC1	none
CCOC(=O)C1CCN(S(=O)(=O)c2ccc(C(=O)OC)cc2)CC1	none
COC(=O)c1nc(-c2ccc(C)cc2)oc1N(C)C	Fluor 339 460 4.95 (not shown: DPM-DC inhibit)
COCc1cc(=O)n2c([nH]c3ccccc32)c1C#N	Fluor 339 460 4.84 (not shown: DPM-DC inhibit)
COC(=O)C1=C(C)NC(C)=C(C(=O)OC)C1c1cc2ccc(C)cc2[nH]c1=O	Fluor 339 460 2.2
COc1ccc(-c2cc(C(F)F)n3ncc(C(=O)N4CCSCC4)c3n2)cc1	Fluor 339 460 3.5 (not shown: DPM-DC inhibit)
O=C(Nc1cccc(-c2nc3cccnc3s2)c1)c1ccco1	none
COc1ccccc1OCc1nnc(SCC(=O)c2cc(Cl)ccc2OC)o1	none
Cc1cc(N2CCN(c3ccccn3)CC2)n2c(nc3ccccc32)c1C#N	Fluor 339 460 2.2
Cc1ccc(NC(=O)N(CCCN2CCOCC2)Cc2cc3cc4c(cc3[nH]c2=O)OCO4)cc1	Fluor 339 460 2.9, DPM-DC inhibit active
CC(=O)/C=C(\C)Nc1ccc(-c2cnc(-c3ccccc3)o2)cc1	Fluor 339 460 2.2 (not shown: DPM-DC inhibit)
CCn1c(Oc2ccc(Oc3ncc(Cl)cc3Cl)cc2)nc2c1c(=O)n(C)c(=O)n2C	none
CC(C)C(=O)Nc1cc2c(cc1C(=O)c1ccccc1)OCCO2	none
O=C(C1CCCO1)N1CCC(O)(c2ccccc2)CC1 (configuration not stated)	none
N#Cc1cccc(NC(=O)NCCc2c[nH]c3ccccc23)c1	none
O=C(CCSc1nc(-c2ccco2)cc(C(F)(F)F)n1)N1CCCc2ccccc21	none
N#Cc1c2c(c(N3CCN(c4ccccn4)CC3)n3c1nc1ccccc13)CCC2	none
CCn1c(SCC(=O)Nc2nc3ccc(OC)cc3s2)nc2c1c(=O)n(C)c(=O)n2C	none
O=S(=O)(c1ccccc1)c1nc(-c2ccco2)oc1N1CCOCC1	none
N#Cc1nc(-c2ccc(Cl)cc2)oc1NCCc1ccccn1	Fluor 339 460 2.4 (not shown: DPM-DC inhibit)
CCOc1ccc(-c2nc(-c3ccccc3)no2)cc1OCC	none
CCOC(=O)N1CCC(Nc2ncnc3c2cnn3-c2ccc(Cl)cc2)CC1	none
COc1cc(C(=O)N2CCC(NC(=O)C(Cc3ccccc3C)NC(C)=O)CC2)cc(OC)c1OC (configuration not stated)	none
CCOC(=O)N1CCC(NC(=O)CCc2nc(-c3ccc(C)cc3)no2)CC1	none
c1ccc(CCc2nn3c(Cc4ccccc4)nnc3s2)cc1	none
COc1ccc(-c2c(C)oc3c(CN4CCCCC4C)c(O)ccc3c2=O)cc1OC (configuration not stated)	Fluor 339 460 2.21 (not shown: DPM-DC inhibit)
Cc1nn(CCc2nc(-c3ccco3)cs2)c2[nH]c(=O)cc(C(F)(F)F)c12	none
Cc1csc(NC(=O)c2cc3c(s2)-c2ccccc2OC3)n1	Fluor 339 460 2.5 (not shown: DPM-DC inhibit)
COC(=O)c1ccc(CSc2ncnc3c2nnn3-c2ccc(F)cc2)o1	none
CN(c1ccc(Cl)cc1)c1cc(=O)n(C)c2ccccc12	none
Cc1nc2ccccc2c(=O)n1/N=C/c1cccnc1	none
c1cncc(-c2nnc(-c3cccs3)o2)c1	Fluor 339 460 2.26
Cc1ccc(S(=O)(=O)N2CCOCC(=O)NCCOCCNC(=O)COCC2)cc1	DPM-DC inhibit active
Nc1ccc2c(C(F)(F)F)cc(=O)oc2c1	Fluor 339 460 3.73 (not shown: DPM-DC inhibit)
Cn1c2ccccc2c2cnn(CC(=O)N3CCN(c4ncccn4)CC3)c(=O)c21	Spn PMK inh 25
CN1C(=O)N2CN(C3CCCCC3)CN3C(=O)N(C)C1C23 (configuration not stated)	none
N#Cc1nc(-c2ccco2)oc1N1CCN(C(c2ccccc2)c2ccccc2)CC1	none
CCCCc1cc(=O)oc2c(CN3CCCC3)c(O)c(Cl)cc12	Fluor 339 460 3 (not shown: DPM-DC inhibit)
COc1ccc(-c2ccc(-c3noc(-c4ccc(OC)c(OC)c4)n3)c(OC)n2)cc1	Fluor 339 460 3.9 (not shown: DPM-DC inhibit)
Cc1c(C(=O)Nc2ccc3oc(-c4cccnc4)nc3c2)oc2ccccc12	Fluor 339 460 3.81 (not shown: DPM-DC inhibit)
COc1cc2c(C#N)c(N3CCN(c4ccccc4OC)CC3)nc(N)c2c(N)n1	Fluor 339 460 2.4, DPM-DC inhibit active[fluoresces]
O=C(c1cc2c(s1)-c1ccccc1OC2)N1CCN(c2ccccn2)CC1	Fluor 339 460 2.1 (not shown: DPM-DC inhibit)
Cc1cc(-n2c(=O)c(C#N)cc3c(=O)n4cccc(C)c4nc32)no1	Fluor 339 460 4 (not shown: DPM-DC inhibit)
CC(C)(C)Nc1nc(NC(C)(C)C)nc(-n2ccnc2)n1	none
CCn1c(=NC(=O)c2ccc(S(=O)(=O)N3CCOCC3)cc2)sc2cccc(OC)c21	Fluor 339 460 4.7 (not shown: DPM-DC inhibit)
CCc1cc2c(=O)c(-c3nc4ccccc4n3C)coc2c(CN2CCOCC2)c1O	none
O=C(Nc1ccccc1C(F)(F)F)N1CCN(c2ccc3nncn3n2)CC1	none
Cc1ccc(-n2nc(C(=O)NCc3ccco3)c3c4ccccc4n(C)c3c2=O)cc1	Fluor 339 460 2.24
COc1cc(C(=O)Nc2cccc(-c3nc4ccccc4o3)c2C)cc(OC)c1OC	none
O=C(NC1CCCC1)c1ccc(CS(=O)(=O)c2ccc(Br)cc2)o1	none
Cc1ccc2c(c1)c(-c1ccccc1)nc1nncn12	none
COc1ccc2c(c1)c(C(O)CN1CCN(Cc3ccc4c(c3)OCO4)CC1)c(C)n2C (configuration not stated)	none
COC(=O)c1c(N)n(-c2ccc(N3CCOCC3)cc2)c2nc3ccccc3nc12	none
COc1ccccc1S(=O)Cc1ccc(C(=O)NCCc2ccc(Cl)cc2)o1 (configuration not stated)	none
COC(=O)Cc1c(C)c2c(O)cc(C)cc2oc1=O	Fluor 339 460 2.14 (not shown: DPM-DC inhibit)
CC(=O)c1cc2c(cc1NC(=O)c1cc(C)nn1-c1ccccc1)OCO2	Fluor 339 460 2.2 (not shown: DPM-DC inhibit)
CCNc1ccc2c(Cl)cc(=O)oc2c1	Fluor 339 460 2.9 (not shown: DPM-DC inhibit)
COCCn1cc(C(=O)N2CCCC(C)C2)c2c3ccccc3n(C)c2c1=O (configuration not stated)	Fluor 339 460 4.5 (not shown: DPM-DC inhibit)
CCOCc1cc(C)[nH]c(=O)c1C#N	Fluor 339 460 4.5 (not shown: DPM-DC inhibit)
